An excerpt weighted towards active compounds, which were near 4.5% of everything screened.
DAX1 inh-1: inhibitors of DAX1 repression of SF-1 activated StAR promoter; HEK293T StAR-luciferase reporter, SF-1/DAX-1 repression relief; inhibition, % at 6.8 µM; actives 1.1% (n = 370,000); AID 652010;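 active = inhibition above the mean over all tested compounds plus 3 SD, cut at about 3.6% in these data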;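 note: higher inhibition means more luminescence from relief of DAX-1 repression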
hcDAF-12 act: H. contortus DAF-12 activation, primary screen; actives 1.4% (n = 370,000); HEK293 hcDAF-12 lit1-tk-luc reporter, luminescence; 0% DMSO, 100% Δ7-dafachronic acid; activation, % at 6.8 µM;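 active = activation above the mean of all tested compounds plus 3 SD, cut at about 5.5% in these data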
hgDAF-12 ag: activates the H. glycines DAF-12 receptor ligand-binding domain; AID 687014; actives 1.8% (n = 370,000); activation, % at 6.8 µM; HEK293 GAL4-hgDAF12 UAS-luciferase reporter, agonist luminescence; normalized to butyrate control;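 active = activation above a cutoff set at the mean of all screened compounds plus 3 SD, cut at about 10% in these data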
ssDAF-12 act: activates DAF-12 receptor from parasite S. stercoralis; AID 652126; activation, % at 6.8 µM; actives 1% (n = 370,000); HEK293 ssDAF-12/GRIP1 lit1-tk-luc reporter, luminescence; % of 3 µM dafachronic acid response;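 active = activation above the mean over all tested compounds plus 3 SD, cut at about 0.9% in these data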
GAA850 FXN act: increases GAA850 frataxin promoter reporter activity. HEK293 lucGAA850 FXN promoter luciferase reporter, 24 h; percent of 10 µM SAHA response. activation, % at 6 µM. actives 0.56% (n = 360,000). AID 540364;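 active = activation above the average of all compounds screened plus 3 SD, cutoff fixed separately per campaign, cut at about 7.5% in these data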
DAX1 inh-2: inhibitors of human orphan nuclear receptor DAX1 (NR0B1) | HEK293 Gal4-DAX1 luciferase reporter, luminescence | inhibition, % at 6.75 µM | actives 0.99% (n = 340,000);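 active = inhibition above the mean over all tested compounds plus 3 SD, cut at about 4.2% in these data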;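 note: inhibition shows as a rise in luminescence from relieved DAX1 repression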
Target sequence (P51843 207-470 limits assumed): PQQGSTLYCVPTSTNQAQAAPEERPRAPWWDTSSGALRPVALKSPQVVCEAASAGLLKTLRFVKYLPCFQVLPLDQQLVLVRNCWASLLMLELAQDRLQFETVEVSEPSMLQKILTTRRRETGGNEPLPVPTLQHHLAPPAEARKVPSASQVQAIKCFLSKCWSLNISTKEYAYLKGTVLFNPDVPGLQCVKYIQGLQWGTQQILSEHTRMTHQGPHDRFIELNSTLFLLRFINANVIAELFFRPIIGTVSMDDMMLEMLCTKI
Large screens that a line does not name were inactive.

CCc1c(C)nc2cc(-c3ccc(Cl)cc3)[nH]n2c1=O	hgDAF-12 ag 11, DAX1 inh-2 4.8
O=C(Nc1nc2ncccn2c1-c1ccccc1)c1ccc(F)cc1	none (no result: GAA850 FXN act, DAX1 inh-2)
Cc1c(C)c2ccc(OCC(=O)Nc3nccs3)cc2oc1=O	hgDAF-12 ag 11
CC(C)C[C@@H]1NC(=O)[C@H]2C[C@@]3(C)c4ccccc4N[C@H]3N2C1=O	none (no result: GAA850 FXN act, DAX1 inh-2)
CN(C)C(=S)NC(=S)Nc1ccc2ccccc2c1	hcDAF-12 act 12, hgDAF-12 ag 17, ssDAF-12 act 1.3, GAA850 FXN act 17
COc1ccccc1NC(=O)OC1CCC12CCCCC2 (stereo not drawn)	none (no result: GAA850 FXN act, DAX1 inh-2)
C/C(=N/NC(=O)c1ccncc1)c1ccc(NC(=O)c2ccccc2)cc1	none
Cc1ccc(-c2c(C(=O)NCC(C)C)oc(=O)c3ccccc23)cc1	none (no result: GAA850 FXN act, DAX1 inh-2)
OC(c1ccc(F)cc1)c1ncc(-c2ccc3ccccc3c2)[nH]1 (stereo not drawn)	hgDAF-12 ag 11.0 (no result: DAX1 inh-2)
CC(C)CN1CCCC(N2CCN(c3cccc(Cl)c3)CC2)C1 (stereo not drawn)	hcDAF-12 act 6.3
CC(C)Cn1c(Br)nc2c1c(=O)n(CCC#N)c(=O)n2C	DAX1 inh-2 4.3
COc1ccc(OCC(C)CN2CCC(C(O)(c3ccccc3)c3ccccc3)CC2)cc1 (stereo not drawn)	none (no result: GAA850 FXN act, DAX1 inh-2)
CN1C(c2ccccc2)CC2CN(c3ccccc3)C(=O)C21 (stereo not drawn)	none (no result: GAA850 FXN act, DAX1 inh-2)
COc1cccc(/C=C(\C#N)c2nc3ccc(C)cc3[nH]2)c1OCC(=O)O	hcDAF-12 act 6.1
O=C(O)/C=C/C(=O)NNc1ncnc2ccccc12	none
Cc1n[nH]c(C)c1S(=O)(=O)NCCc1cccc(F)c1	none (no result: GAA850 FXN act, DAX1 inh-2)
COCc1c(C(=O)Nc2ccc(Cl)cc2F)oc2ccccc12	none
CC(=O)Nc1nnc(-c2ccc3c(c2)CCCC3)o1	DAX1 inh-1 3.8, hgDAF-12 ag 10.9
COc1ccc(NC(=O)C/C(C)=N/NC(=O)c2ccccn2)c(OC)c1	hgDAF-12 ag 12
CN(Cc1cn(Cc2ccc(Cl)cc2)nn1)C1CN(Cc2cn(Cc3ccc(Cl)cc3)nn2)S(=O)(=O)C1 (stereo not drawn)	none (no result: GAA850 FXN act, DAX1 inh-2)
COC(=O)CCN(C)CCC(=O)OC	none
CNC(=O)CSc1nc2c([nH]c3ccccc32)c(=O)n1CCOC	hcDAF-12 act 5.6
Cc1ccc(S(=O)(=O)N2CCN(C(=O)c3cccn3C)CC2)cc1	none (no result: GAA850 FXN act, DAX1 inh-2)
CCOC(=O)NC[C@@]1(C(=O)OC)CC(=O)N(C)[C@@H]1c1ccccc1	none (no result: GAA850 FXN act, DAX1 inh-2)
CCC(C)(C(=O)NC1CCCCC1)N(Cc1cccs1)C(=O)c1ccc(=O)[nH]c1 (stereo not drawn)	DAX1 inh-2 4.7
Cc1ccc(S(=O)(=O)N2CCOC2C(Cl)(Cl)Cl)cc1 (stereo not drawn)	ssDAF-12 act 1.2
CCCOC(=O)C1=C(C)NC2=C(C(=O)CCC2)C1c1cccs1 (stereo not drawn)	ssDAF-12 act 2.1
COc1ccc(C(=O)O/N=C(\N)c2ccccn2)c(OC)c1	none
Cc1ccc(OCC(=O)Nc2ccccc2[N+](=O)[O-])c(Br)c1	ssDAF-12 act 1.0
Cn1nc(-c2ccccc2)cc1NS(=O)(=O)c1ccccc1	none
O=C(CSc1nnc(COc2ccccc2)n1-c1ccc(Cl)cc1)Nc1ccc2c(c1)OCCO2	none (no result: GAA850 FXN act, DAX1 inh-2)
N#Cc1cc2cc3c(cc2nc1N1CCCCC1)OCCO3	hcDAF-12 act 6.2
NC(=O)C1CCN(C(=S)c2ccc(-c3ccc(Br)cc3)o2)CC1	hgDAF-12 ag 11.9 (no result: DAX1 inh-2)
Cc1ccc(C(=O)NCc2cccs2)cc1S(=O)(=O)N1CCCCC1	ssDAF-12 act 1.2
O=C(NCc1ccncc1)c1cncc(Br)c1	DAX1 inh-2 4.4
CCOC(=O)[C@H]1[C@H]2COc3ccc(Br)cc3[C@H]2N2C(=O)CN(CCc3c[nH]c4ccccc34)C(=O)[C@@]12C	ssDAF-12 act 0.9
O=C(Nn1c(-c2ccc(Br)cc2)nc2ccccc2c1=O)c1ccncc1	hgDAF-12 ag 13

From PubChem BioAssay
